# Assay results from the supplement of paper PMC8728848.
# This excerpt belongs to a sample that is enriched for the strongest signals.
# B1: Epa1-NP (Candida glabrata), Q6VBJ0 (protein)
# chain: MILNPALFLNKCVCIYTTLILLLLTNGGYATSSNDISLASKDPTTFPLGCSPDITTPKKGLSMELYSYDFRKKGSYPCWDAAYLDPNYPRTGYKSHRLLAKVDGVTGNINFYYHATKGCTPQLGHLPASYNYPKPLTMTNFTMLLYGYFRPKVTGFHTFTISADDLLFVNFGAGNAFDCCRRDSSADHFGNYQAYAIWGSKTAKDELTVHLDAGVYYPIRLFYNNREYDGALSFTFKTESNENTVSDFSEYFFSLDDTEEGCPGLISYDSSCASVKTSKIIGIDYHTETPNENLVPITKTIYHLGIPCTGTTTTPLCGSGFYDPLANKCVTINTSSTSSVTKTTSHTTSKEVSFHSSISSQKTLIPKSIPSPYGPIKSQSIPTEMETSSEISSSEYAFSDVISTPSHSPYTKKHSSLNSSSYTSTVIHSLTSYSISQGIFSTSLSEQNITSKSSTDKFSTATSMSNNITQSSIIISQFSTNNENYTTTSMHTSSDKISTETLNNSISTTTSILFSNSSTILKNNTTIISSDKDTHYHPVNPTIVCSTNKTEIICASITQPSISNSNNHWSSSVLKFNSTTVRSTLPSSAGSNETSINVPFSSSTESNTSTSSTSTSNSKMVRSTLPSSAGSNETSISVPFSSSTESNTSTSSTSTSNSKMVRSTLPSSAGSNETSINVPFSSSTESNTSTSSTSTSNSKTVRSTPFSSAGIIMTSLSQRNNKSASSYASSNSKCYNTADSCRKVHSTPSYLLTSSYTSEGVDYDCSLVSTKLKINDTNCVNNKHTTKSCLKTSVTTTIPTLEIKTARKSSSNTIGLHSYPTSSPNKSISSAPIIGYISSFKTIKTASPSYQTSDLTTITTITSLNNPGSTAVENTHESNDKSRKTSSNDISSKHSVIKETKDAVESSNKSHQTNTLKCSSIIIASSSHNSYESLGGTTLTLTLSKVYSPQNNDTLPFLEISEVNPSRTVLPESSKMMQYLTSTEERNKTARNTIATNIVSISTFHFEGEGNAIRMGYTQLLLMLIGIIVMNIGT
# Columns and labels:
# Test in all cases: glycan array binding signal (z-score within array); higher = stronger binding
# Conditions in all cases: glycan notation: IUPAC condensed, linker removed
# [1] = molecular target: Fuc(a1-2)Gal(b1-3)GlcNAc(b1-3)Gal(b1-4)Glc
# Procedure, shortened: (§1)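 The Consortium for Functional Glycomics database supplied 3228 glycan arrays, of which those lacking an available protein sequence were dropped. The binding signal, a within-array Z-score, was averaged across arrays of the same protein sequence and across linkers. Negative scores can be read as non-binding.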
# [2] = molecular target: Fuc(a1-2)Gal(b1-4)GlcNAc(b1-3)Gal(b1-4)GlcNAc(b1-2)Man(a1-3)[Fuc(a1-2)Gal(b1-4)GlcNAc(b1-3)Gal(b1-4)GlcNAc(b1-2)Man(a1-6)]Man(b1-4)GlcNAc(b1-4)GlcNAc
# Procedure, shortened: as §1
# [3] = molecular target: Fuc(a1-2)Gal3S(b1-4)GlcNAc
# Procedure, shortened: as §1
# Fuc(a1-2)GlcNAc = molecular target: Fuc(a1-2)GlcNAc
# Procedure, shortened: as §1
# [4] = molecular target: Fuc(a1-2)[Gal(a1-3)]Gal(b1-4)GlcNAc(b1-3)GalNAc
# Procedure, shortened: as §1
# [5] = molecular target: Fuc(a1-2)[Gal(a1-3)]Gal(b1-4)GlcNAc(b1-3)[Fuc(a1-2)[Gal(a1-3)]Gal(b1-4)GlcNAc(b1-6)]GalNAc
# Procedure, shortened: as §1
# [6] = molecular target: Fuc(a1-2)[GalNAc(a1-3)]Gal(b1-3)GlcNAc(b1-6)GalNAc
# Procedure, shortened: as §1
# [7] = molecular target: Fuc(a1-2)[GalNAc(a1-3)]Gal(b1-4)[Fuc(a1-3)]GlcNAc
# Procedure, shortened: as §1
# [8] = molecular target: Fuc(a1-2)[GalNAc(b1-3)]Gal
# Procedure, shortened: as §1
# [9] = molecular target: Fuc(a1-3)[Gal3S(b1-4)]GlcNAc
# Procedure, shortened: as §1
# [10] = molecular target: Fuc(a1-3)[GalNAc(b1-4)]GlcNAc
# Procedure, shortened: as §1
# [11] = molecular target: Gal(a1-3)Gal(b1-4)[Fuc(a1-3)]GlcNAc(b1-2)Man(a1-3)[Gal(a1-3)Gal(b1-4)[Fuc(a1-3)]GlcNAc(b1-2)Man(a1-6)]Man(b1-4)GlcNAc(b1-4)GlcNAc
# Procedure, shortened: as §1
# Gal(a1-4)Gal(b1-4)Gal = molecular target: Gal(a1-4)Gal(b1-4)Gal
# Procedure, shortened: as §1
# Gal(b1-2)Gal = molecular target: Gal(b1-2)Gal
# Procedure, shortened: as §1
# Gal(b1-3)Gal = molecular target: Gal(b1-3)Gal
# Procedure, shortened: as §1
# Gal(b1-3)Gal(b1-4)GlcNAc = molecular target: Gal(b1-3)Gal(b1-4)GlcNAc
# Procedure, shortened: as §1
# Gal(b1-3)GalNAc = molecular target: Gal(b1-3)GalNAc
# Procedure, shortened: as §1
# Gal(b1-3)GalNAc(b1-3)Gal = molecular target: Gal(b1-3)GalNAc(b1-3)Gal
# Procedure, shortened: as §1
# [12] = molecular target: Gal(b1-3)GalNAc(b1-3)Gal(b1-4)Glc
# Procedure, shortened: as §1
# [13] = molecular target: Gal(b1-3)GalNAc(b1-4)Gal(b1-4)Glc
# Procedure, shortened: as §1
# [14] = molecular target: Gal(b1-3)GalNAc(b1-4)[Neu5Ac(a2-3)]Gal(b1-4)Glc
# Procedure, shortened: as §1
# [15] = molecular target: Gal(b1-3)[Neu5Ac(a2-6)]GalNAc
# Procedure, shortened: as §1
# [16] = molecular target: Gal(b1-4)GlcNAc(b1-2)Man(a1-6)[Man(a1-3)]Man(b1-4)GlcNAc(b1-4)GlcNAc
# Procedure, shortened: as §1
# [17] = molecular target: Gal(b1-4)GlcNAc(b1-3)Gal(b1-4)GlcNAc(b1-2)[Gal(b1-4)GlcNAc(b1-3)Gal(b1-4)GlcNAc(b1-6)]Man(a1-6)[Gal(b1-4)GlcNAc(b1-3)Gal(b1-4)GlcNAc(b1-2)Man(a1-3)]Man(b1-4)GlcNAc(b1-4)GlcNAc
# Procedure, shortened: as §1
# [18] = molecular target: Gal(b1-4)GlcNAc(b1-3)Gal(b1-4)GlcNAc(b1-2)[Gal(b1-4)GlcNAc(b1-3)Gal(b1-4)GlcNAc(b1-6)]Man(a1-6)[Gal(b1-4)GlcNAc(b1-3)Gal(b1-4)GlcNAc(b1-2)Man(a1-3)]Man(b1-4)GlcNAc(b1-4)[Fuc(a1-6)]GlcNAc
# Procedure, shortened: as §1
# [19] = molecular target: Gal(b1-4)GlcNAc(b1-3)Gal(b1-4)GlcNAc(b1-3)Gal(b1-4)GlcNAc(b1-2)[Gal(b1-4)GlcNAc(b1-3)Gal(b1-4)GlcNAc(b1-3)Gal(b1-4)GlcNAc(b1-6)]Man(a1-6)[Gal(b1-4)GlcNAc(b1-3)Gal(b1-4)GlcNAc(b1-3)Gal(b1-4)GlcNAc(b1-2)Man(a1-3)]Man(b1-4)GlcNAc(b1-4)[Fuc(a1-6)]GlcNAc
# Procedure, shortened: as §1
# [20] = molecular target: Gal(b1-4)GlcNAc(b1-3)Gal(b1-4)GlcNAc(b1-3)Gal(b1-4)GlcNAc(b1-3)Gal(b1-4)GlcNAc(b1-3)Gal(b1-4)GlcNAc(b1-3)Gal(b1-4)GlcNAc(b1-2)Man(a1-3)[Gal(b1-4)GlcNAc(b1-3)Gal(b1-4)GlcNAc(b1-3)Gal(b1-4)GlcNAc(b1-3)Gal(b1-4)GlcNAc(b1-3)Gal(b1-4)GlcNAc(b1-3)Gal(b1-4)GlcNAc(b1-2)Man(a1-6)]Man(b1-4)GlcNAc(b1-4)GlcNAc
# Procedure, shortened: as §1
# [21] = molecular target: Gal(b1-4)GlcNAc(b1-6)Gal(b1-4)GlcNAc
# Procedure, shortened: as §1
# [22] = molecular target: Gal(b1-4)GlcNAc(b1-6)[Gal(b1-3)]GalNAc
# Procedure, shortened: as §1
# [23] = molecular target: Gal(b1-4)GlcNAc(b1-6)[Gal(b1-3)]GlcNAc
# Procedure, shortened: as §1
binder,measurement,setting,value
B1,glycan array binding signal (z-score),[1],-0.296
same,glycan array binding signal (z-score),[2],-0.277
same,glycan array binding signal (z-score),[3],-0.26
same,glycan array binding signal (z-score),Fuc(a1-2)GlcNAc,-0.542
same,glycan array binding signal (z-score),[4],-0.269
same,glycan array binding signal (z-score),[5],-0.281
same,glycan array binding signal (z-score),[6],-0.291
same,glycan array binding signal (z-score),[7],-0.283
same,glycan array binding signal (z-score),[8],-0.272
same,glycan array binding signal (z-score),[9],-0.341
same,glycan array binding signal (z-score),[10],-0.265
same,glycan array binding signal (z-score),[11],-0.174
same,glycan array binding signal (z-score),Gal(a1-4)Gal(b1-4)Gal,0.374
same,glycan array binding signal (z-score),Gal(b1-2)Gal,0.199
same,glycan array binding signal (z-score),Gal(b1-3)Gal,2.9
same,glycan array binding signal (z-score),Gal(b1-3)Gal(b1-4)GlcNAc,5
same,glycan array binding signal (z-score),Gal(b1-3)GalNAc,2.56
same,glycan array binding signal (z-score),Gal(b1-3)GalNAc(b1-3)Gal,2.91
same,glycan array binding signal (z-score),[12],1.31
same,glycan array binding signal (z-score),[13],8.65
same,glycan array binding signal (z-score),[14],2.27
same,glycan array binding signal (z-score),[15],5.06
same,glycan array binding signal (z-score),[16],-0.225
same,glycan array binding signal (z-score),[17],1.54
same,glycan array binding signal (z-score),[18],2.48
same,glycan array binding signal (z-score),[19],2.81
same,glycan array binding signal (z-score),[20],1.3
same,glycan array binding signal (z-score),[21],2.34
same,glycan array binding signal (z-score),[22],2.73
same,glycan array binding signal (z-score),[23],2.48
